Source: PubChem BioAssay (NCATS)
Active and inactive are the calls of the source. How the calls were made is not given here.

Columns and labels:
[1] = Immunotoxin (HA22) sensitization/mitigation study. Vehicle arm (PBS) (AID 1159510); conditions: cancer cells viability with PBS vehicle (HA22 study); series mostly up to 46.1 µM
[2] = Immunotoxin (SS1P) sensitization/mitigation study. Vehicle arm (DMEM) (AID 1159513); conditions: cell viability with vehicle (DMEM); series mostly up to 46.1 µM
Potency means the concentration at half of the fitted maximal effect.

| Structure (SMILES) | Potency [1] | Potency [2] |
| --- | --- | --- |
| COc1cc2ncn(-c3cc(OCc4ccccc4C(F)(F)F)c(C(N)=O)s3)c2cc1OC | 0.296 µM (active) | 0.166 µM (active) |
| O=C(O)[C@H](Cc1c[nH]c2ccccc12)N1C(=O)c2ccccc2C1=O | inactive | inactive |
| CCCS(=O)(=O)Nc1ccc(F)c(C(=O)c2c[nH]c3ncc(Cl)cc23)c1F | 20.9 µM (active) | 16.6 µM (active) |
| CC[C@@H](C)[C@H](NC(=O)[C@H](CC1CCCCC1)NC(=O)c1ccno1)C(=O)N1CCC2(CCc3ccccc32)CC1 | inactive | 16.6 µM (active) |
| COc1ccc2c3n(c(=NC(=O)c4cccnc4)nc2c1OC)CCN3 | 11.8 µM (active) | 3.72 µM (active) |
| Nc1ccccc1NC(=O)c1ccc(CNC(=O)OCc2cccnc2)cc1 | 0.526 µM (active) | 5.9 µM (active) |
| N#Cc1ccc(NC(=O)Nc2ccccc2Br)c2n[nH]nc12 | 26.4 µM (active) | inactive |
| Cc1cn(-c2cc(NC(=O)c3ccc(C)c(Nc4nccc(-c5cccnc5)n4)c3)cc(C(F)(F)F)c2)cn1 | 14.8 µM (active) | 26.4 µM (active) |
| CCOC(=O)C(C)Oc1cccc2c(=O)n(CC(=O)Nc3ccc4c(c3)OCCO4)ccc12 (configuration not stated) | inactive | inactive |
| CCN(c1ccccc1)c1cc(NC)[n+](C)c(C)n1 | 18.7 µM (active) | 18.7 µM (active) |
| C#Cc1cccc(Nc2ncnc3cc(OC)c(OCCCCCCC(=O)NO)cc23)c1 | 0.132 µM (active) | 0.526 µM (active) |
| CN(C)c1ccc(C2Nc3ccc4ccccc4c3C3=C2C(=O)CC(C)(C)C3)cc1Br (configuration not stated) | 11.8 µM (active) | 18.7 µM (active) |
| COc1cccc2nc(-c3cccs3)nc(NN3C(=O)C=C(C)C3=O)c12 | 0.0166 µM (active) | 5.9 µM (active) |
| CS(=O)(=O)Oc1ccc2c(NC(N)=O)c(C(=O)c3ccc(Cl)cc3Cl)oc2c1 | inactive | inactive |
| Cc1ccnc(NS(=O)(=O)c2ccc(NC(=O)Nc3ccc(S(=O)(=O)Nc4nccc(C)n4)cc3)cc2)n1 | 16.6 µM (active) | 18.7 µM (active) |
| CC(C)[C@H](C(=O)Nc1ccc(C(=O)NO)cc1)c1ccccc1 | 0.0418 µM (active) | 0.132 µM (active) |
| NC(=O)c1ccc(-c2nc(-c3ccc4c(c3)OCO4)c(-c3ccccn3)[nH]2)cc1 | inactive | inactive |
| Cc1cc(Nc2cc(N3CCN(C)CC3)nc(Sc3ccc(NC(=O)C4CC4)cc3)n2)n[nH]1 | 7.43 µM (active) | 18.7 µM (active) |
| Nc1ccc(-c2ccc3ncc4ccc(=O)n(-c5cccc(C(F)(F)F)c5)c4c3c2)cn1 | 0.0187 µM (active) | 0.0526 µM (active) |
| C[C@@H]1C[C@H]2[C@@H]3CCC4=CC(=O)C=C[C@]4(C)C3(F)[C@@H](O)C[C@]2(C)[C@@]1(O)C(=O)CO (some centres not stated) | 0.059 µM (active) | inactive |
| CCC(=O)N1CCN(c2ccc(-n3c(=O)ccc4cnc5ccc(-c6cnc7ccccc7c6)cc5c43)cc2C(F)(F)F)CC1 | 4.18 µM (active) | 0.0209 µM (active) |

| Structure (SMILES) | Potency [1] | Potency [2] |
| --- | --- | --- |
| S=C(NCc1ccc2c(c1)OCO2)N1CCN(c2ncnc3c2oc2ccccc23)CC1 | 18.7 µM (active) | 0.372 µM (active) |
| COc1c(C)cnc(Cn2cnc3c(Cl)nc(N)nc32)c1C | 0.0187 µM (active) | 0.0105 µM (active) |
| CCOc1cc(N2CCC(O)CC2)ccc1Nc1ncc2c(n1)N(C)c1ccccc1C(=O)N2C | 13.2 µM (active) | 16.6 µM (active) |
| COc1cccc2cc(-c3nc(C4CCC(C(=O)O)CC4)n4ncnc(N)c34)[nH]c12 (configuration not stated) | 6.62 µM (active) | 0.235 µM (active) |
| CNc1nccc(-c2cccnc2Oc2cc(C(=O)Nc3cccc(C(F)(F)F)c3)ccc2C)n1 | 14.8 µM (active) | 23.5 µM (active) |
| O=C(O)c1ccc2c(c1)nc(Nc1cccc(Cl)c1)c1ccncc12 | 5.26 µM (active) | 11.8 µM (active) |
| CCOc1cc2ncc(C#N)c(Nc3ccc(F)c(Cl)c3)c2cc1NC(=O)C=CCN(C)C | 4.69 µM (active) | 14.8 µM (active) |
| Nc1nc(Nc2ccc(S(N)(=O)=O)cc2)nn1C(=O)c1c(F)cccc1F | 0.833 µM (active) | 3.72 µM (active) |
| COC(=O)c1ccc2c(C(=Nc3ccc(N(C)C(=O)CN4CCN(C)CC4)cc3)c3ccccc3)c(O)[nH]c2c1 | 0.209 µM (active) | 1.18 µM (active) |
| CN1CCC(CNc2ccc3ncc(-c4cccc(OC(F)(F)F)c4)n3n2)CC1 | 20.9 µM (active) | 16.6 µM (active) |
| CN(c1ncccc1CNc1nc(Nc2ccc3c(c2)CC(=O)N3)ncc1C(F)(F)F)S(C)(=O)=O | 1.48 µM (active) | 2.96 µM (active) |
| OCCC#Cc1nc(-c2ccc(F)cc2)c(-c2ccncc2)n1CCCc1ccccc1 | 23.5 µM (active) | 18.7 µM (active) |
| Cc1nc(N)sc1-c1ccnc(Nc2ccc(N3CCOCC3)cc2)n1 | 5.9 µM (active) | 18.7 µM (active) |
| O=C(Nc1ccc(OC(F)(F)F)cc1)c1sccc1NCc1ccnc2ccccc12 | 18.7 µM (active) | 18.7 µM (active) |
| CS(=O)(=O)c1ccc(C(=O)Nc2ccc(Cl)c(-c3ccccn3)c2)c(Cl)c1 | inactive | inactive |
| Cn1cc(-c2ccc3nnc(C(F)(F)c4ccc5ncccc5c4)n3n2)cn1 | inactive | inactive |
| CC(C)(C(=O)NCC(F)(F)C(F)(F)F)C(=O)N[C@@H]1C(=O)Nc2ccccc2-c2ccccc21 | inactive | inactive |
| c1ccc2c(CCNc3ccc(Nc4ccncc4)cc3)c[nH]c2c1 | 1.87 µM (active) | 20.9 µM (active) |
| O=c1[nH]c(-c2ccc(C(F)(F)F)cc2)nc2c1CSCC2 | inactive | inactive |
| C=C1C(=CC=C2CCCC3(C)[C@@H]([C@H](C)C=CC=CC(O)(CC)CC)CC[C@@H]23)C[C@@H](O)C[C@@H]1O (some centres not stated) | 23.5 µM (active) | 20.9 µM (active) |
